These results are taken from article PMC13083723 (Patterns, 2026).

About 190 (3.5%) of roughly 5,400 compounds showed an effect of 50% or more. The list comes from a sample in which strong results are over-represented; it also holds similar structures and randomly drawn compounds.

This experiment concerns Vero-E6. In words: primary screen, phospholipidosis by LipidTOX staining; higher = more effect of the substance. The conditions noted are these: 10 µM. The method in brief:
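Single-concentration screen at 10 μM, with DMSO 0.1 v/v % and amiodarone 10 μM as controls. Read-out is LipidTOX Red phospholipid staining, which tolerates aldehyde fixation, in Vero-E6 cells.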
`Cn1nnnc1SCC1=C(C(=O)[O-])N2C(=O)[C@@H](NC(=O)[C@H](O)c3ccccc3)[C@H]2SC1`: the result_ITMP came to -1.4%.

In the case of `Nc1nc(=O)c2c([nH]1)NC[C@H](CNc1ccc(C(=O)N[C@@H](CCC(=O)[O-])C(=O)[O-])cc1)N2C=O`, the result_ITMP was -7.53%. The value for `C=CCN1CCC23c4c5ccc(O)c4O[C@H]2C(=O)CC[C@@]3(O)[C@H]1C5` was -3.91%. The value for `Cc1c[nH]c(=O)n(CCCN2CCN(c3ccccc3OCC(F)(F)F)CC2)c1=O` was -1.42%; that for `O=C(Nc1ccc(CN2CCOCC2)cc1)c1ccc(-c2cccc(Cl)c2)o1` was 56.3%; that for `CCOC(=O)Nc1ccc2c(c1)N(C(=O)CCN1CCOCC1)c1ccccc1S2` was -8.3%. The value for `CCOc1ccc(C(=O)OCCN(CC)CC)cc1` was 0.82%. With `CCN1C(=O)CN=C2NC=C(c3ccc(-c4nnc[nH]4)nc3C)N=C21`, the result_ITMP is listed as -2.57%.

Take `O=C(CCCN1CCC(O)(c2ccc(Br)cc2)CC1)c1ccc(F)cc1`: the result_ITMP worked out at 14.8%. Turning to `Cc1ccc(C(=O)C(C)CN2CCCCC2)cc1` (stereo not drawn), the result_ITMP worked out at -4.52%. The value for `COc1ccc(C(=O)/C(Br)=C/C(=O)[O-])cc1` was 7.96%; that for `C[C@@H]1C[C@H]2[C@@H]3CCC4=CC(=O)C=C[C@]4(C)[C@@]3(Cl)[C@@H](O)C[C@]2(C)[C@@]1(O)C(=O)CCl` was 0.3%. The value for `CNCc1ccc(C)c(NC(=O)c2ccc(Nc3nc(-c4ccccc4)c4ccccc4n3)cc2)c1` was 67.4%; that for `C=CC(=O)Nc1cccc(Oc2nc(Nc3ccc(N4CCN(C)CC4)cc3)ncc2Cl)c1` was 70.5%; that for `CO[C@@H]1[C@@H](OC(N)=O)[C@@H](O)[C@H](Oc2ccc3c([O-])c(NC(=O)c4ccc(O)c(CC=C(C)C)c4)c(=O)oc3c2C)OC1(C)C` was -3.28%. For the compound `C=CCn1c(=O)n([C@@H]2O[C@H](CO)[C@@H](O)[C@H]2O)c2nc(N)nc(O)c21`, the result_ITMP was determined as -1.06%. The value for `CN1CCC[C@@H]1CCO[C@](C)(c1ccccc1)c1ccc(Cl)cc1` was 90.6%; that for `CN(C)CC/C=C1\c2ccccc2Sc2ccc(Cl)cc21` was 51.1%. For the compound `COc1ccc(CCNCc2ccc(OCc3ccc(Cl)nc3)c(OC)c2)cc1OC`, the result_ITMP worked out at 59.3%. The value for `NC[C@@H]1O[C@H](O[C@H]2[C@@H](O)[C@H](O[C@@H]3[C@@H](O)[C@H](N)C[C@H](N)[C@H]3O[C@H]3O[C@H](CN)[C@@H](O)[C@H](O)[C@H]3N)O[C@@H]2CO)[C@H](N)[C@@H](O)[C@@H]1O` was -2.72%. The value for `Nc1ncnc2c1ncn2C1O[C@H](COP(=O)(O)OP(=O)([O-])OP(=O)([O-])O)[C@@H](O)[C@H]1O` (stereo partly drawn) was 6.44%. On to `NCCC(Oc1ccc(C(F)(F)F)cc1)c1ccccc1` (stereo not drawn), for which the result_ITMP was found to be 62.2%. The value for `NC(=O)c1cc[n+](CC2=C(C(=O)[O-])N3C(=O)[C@@H](NC(=O)[C@@H](c4ccccc4)S(=O)(=O)[O-])[C@H]3SC2)cc1` was 4.59%. For `CCN(CC)CC1CCN(c2ncc3ncnc(Nc4ccc(F)c(Cl)c4)c3n2)CC1`, the result_ITMP worked out at 97%.

As to `C[C@@H]1CCO[C@H]2Cn3cc(C(=O)NCc4ccc(F)cc4F)c(=O)c(O)c3C(=O)N12`, the result_ITMP is on record as -4.23%.

On to `O=C(O)CC/C=C\C[C@@H]1CO[C@H](c2ccccc2Cl)O[C@@H]1c1ccccc1O` (racemic), for which the result_ITMP is -1.11%. The value for `CS(=O)(=O)c1ccc(-c2cn3ccccc3n2)cc1` was -2.12%; that for `C[C@]12CCC(=O)C=C1CC[C@@H]1[C@@H]2[C@@H](O)C[C@]2(C)C(=O)CC[C@@H]12` was -4.8%; that for `COc1cc2c(N3CCN(C(=O)Nc4ccc(OC(C)C)cc4)CC3)ncnc2cc1OCCCN1CCCCC1` was 23%. With `C[C@@H]1CC[C@@]2(NC1)O[C@H]1C[C@H]3[C@@H]4CC=C5C[C@@H](O[C@@H]6O[C@H](CO)[C@@H](O[C@@H]7O[C@@H](C)[C@H](O)[C@@H](O)[C@H]7O)[C@H](O)[C@H]6O[C@@H]6O[C@@H](C)[C@H](O)[C@@H](O)[C@H]6O)CC[C@]5(C)[C@H]4CC[C@]3(C)[C@H]1[C@@H]2C`, the result_ITMP is listed as -0.25%. The value for `Cc1c(-c2ccc(-c3ccccc3F)cc2)nc2ccc(F)cc2c1C(=O)[O-]` was 5.08%; that for `CNCCC(Oc1ccc(C(F)(F)F)cc1)c1ccccc1` (stereo not drawn) was 54.3%. The value for `CC(Cc1cccc(C(F)(F)F)c1)NCCOC(=O)c1ccccc1` (stereo not drawn) was 6.92%; that for `CN[C@H]1CC[C@@H](c2ccc(Cl)c(Cl)c2)c2ccccc21` was 56.1%. The value for `COC(=O)C1=C(C)NC(C)=C(C(=O)OCCN2CCN(C(c3ccccc3)c3ccccc3)CC2)C1c1cccc([N+](=O)[O-])c1` (stereo not drawn) was 11.6%; that for `Cc1onc(-c2c(F)cccc2Cl)c1C(=O)N[C@@H]1C(=O)N2[C@@H]1SC(C)(C)[C@@H]2C(=O)[O-]` was -6.63%; that for `NCC(O)(CS(=O)(=O)O)c1ccc(Cl)cc1` (stereo not drawn) was -4.58%. For `CO[C@H]1O[C@@H]2O[C@@]3(C)CC[C@H]4[C@H](C)CC[C@@H]([C@H]1C)[C@@]24OO3`, the result_ITMP is on record as -0.98%. Turning to `C=C1/C(=C\C=C2/CCC[C@]3(C)[C@@H]([C@H](C)/C=C/[C@@H](O)C4CC4)CC[C@@H]23)C[C@@H](O)C[C@@H]1O`, the result_ITMP is on record as -1.18%. The value for `Nc1c(CC(=O)[O-])cccc1C(=O)c1ccc(Br)cc1` was 0.95%; that for `CCN(CC)CCCCNc1ncc2cc(-c3cc(OC)cc(OC)c3)c(NC(=O)NC(C)(C)C)nc2n1` was 90.1%.

For `O=C([O-])CCCCCCCCC(=O)[O-]`, the result_ITMP is reported as -5.98%. The value for `COc1ccc(/C=C\c2cc(OC)c(OC)c(OC)c2)cc1OP(=O)([O-])[O-]` was 11.6%. The value for `CC(C)c1cnn2c(NCc3ccccc3)cc(NCCCCCCN)nc12` was 53.6%. The value for `CNC(=O)c1ccccc1Nc1cc(Nc2ccc(N3CCOCC3)cc2OC)ncc1C(F)(F)F` was 10.6%; that for `OC[C@@H](O)[C@@H](O)CO` was -7.96%; that for `CN1CCC2=C(C1)c1ccccc1Cc1ccccc12` was 52.7%.

Consider `CC(C)(O)c1ccccc1CC[C@@H](SCC1(CC(=O)[O-])CC1)c1cccc(/C=C/c2ccc3ccc(Cl)cc3n2)c1`, for which the result_ITMP is recorded as 3.69%.

Take `CN1C2CCC1CC(OC(c1ccc(F)cc1)c1ccc(F)cc1)C2` (stereo not drawn): the result_ITMP is listed as 61.5%. For the compound `CCCCCCCCCC(=O)O[C@H]1CC[C@H]2[C@@H]3CCC4=CC(=O)CC[C@@H]4[C@H]3CC[C@]12C`, the result_ITMP was -0.22%. The value for `CCNC(=O)CCC(N)C(=O)O` (stereo in doubt) was -4.2%; that for `O=C(CN1C2=NCCN2c2ccccc21)c1ccc(-c2ccccc2)cc1` was 53.9%; that for `Nc1ncnc2c1ncn2C1OC2COP(=O)([O-])OC2C1O` (stereo not drawn) was -10.8%. The value for `Oc1ncc(F)cn1` was -8.73%. The value for `COc1ccc(C(=O)/C(Cc2cc(OC)c(OC)c(OC)c2)=C(\C(=O)[O-])c2ccc3c(c2)OCO3)cc1` was -3.57%.

`NC1C[C@H]1c1ccccc1` (stereo partly drawn): the result_ITMP worked out at -1.26%. The value for `O=C1[C@@H]2[C@H]3CC[C@H](C3)[C@@H]2C(=O)N1C[C@@H]1CCCC[C@H]1CN1CCN(c2nsc3ccccc23)CC1` was 3.52%; that for `CN(C)CC/C=C1/c2ccccc2COc2ccccc21` was 41.1%. As for `COC(=O)/C=C/C(=O)N[C@@H]1CC[C@@]2(O)C3Cc4ccc(O)c5c4[C@@]2(CCN3CC2CC2)[C@H]1O5`, the result_ITMP was determined as -2%. The value for `CC(C)[C@@H](C)/C=C/[C@@H](C)[C@H]1CC[C@H]2C3=CC=C4C[C@@H](O)CC[C@]4(C)[C@H]3CC[C@]12C` was -5.48%; that for `CN[C@@H]1C(OC2[C@H](O[C@H]3[C@H](O)[C@@H](O)[C@H](NC(=N)N)[C@@H](O)[C@@H]3NC(=N)N)OC(C)[C@]2(O)CO)OC(CO)C(O)C1O` (stereo partly drawn) was -3.92%; that for `C=C[C@]1(C)C[C@@H](OC(=O)CS[C@@H]2C[C@H]3CC[C@@H](C2)N3C)[C@]2(C)[C@H](C)CC[C@]3(CCC(=O)[C@H]32)[C@@H](C)[C@@H]1O` was 12.9%. Consider `CN1C/C=C/CCOc2cccc(c2)-c2ccnc(n2)Nc2cccc(c2)C1`, for which the result_ITMP is -2.04%. The value for `Cc1cccc(-c2nc(C(C)(C)C)[nH]c2-c2ccc3nccnc3c2)n1` was -5.96%. In the case of `CC/C(=C(\c1ccc(O)cc1)c1ccc(OCCN(C)C)cc1)c1ccccc1`, the result_ITMP is given as 20.4%. With `CNC(=O)c1ccccc1Nc1nc(Nc2ccc(N3CCOCC3)cc2OC)ncc1Cl`, the result_ITMP is 3.78%. The value for `Cn1ncc(Cl)c1-c1cc(C(=O)N[C@H](CN)Cc2cccc(F)c2)sc1Cl` was 69.5%; that for `COc1cc(NC(C)CCCN)c2ncccc2c1` (stereo not drawn) was 1.37%; that for `COc1cc(OC2CCN(C)CC2)ccc1Nc1ncc2c(n1)n(C1CCCC1)c(=O)n2C` was 37.2%. The value for `C[C@@H]1[C@H](O)[C@@H](C)/C=C/C=C/C=C/C=C/C=C/C=C/C=C/[C@H](O[C@@H]2O[C@H](C)[C@@H](O)[C@H](N)[C@@H]2O)C[C@@H]2O[C@](O)(C[C@@H](O)C[C@@H](O)[C@H](O)CC[C@@H](O)C[C@@H](O)CC(=O)O[C@H]1C)C[C@H](O)[C@H]2C(=O)O` was 0.23%.

Regarding `Cc1ccc(C(=O)c2ccc(CC(=O)[O-])n2C)cc1`, the result_ITMP is reported as -3.18%.

Consider `CC(C)Oc1ccc(-c2nc(-c3cccc4c3CC[C@@H]4NCCO)no2)cc1C#N`, for which the result_ITMP was 39.4%.

On to `c1ccc(CCCN2CCN(CCOC(c3ccccc3)c3ccccc3)CC2)cc1`, for which the result_ITMP is listed as 15%. The value for `COc1cc2c(Oc3ccc(NC(=O)C4(C(=O)Nc5ccc(F)cc5)CC4)cc3F)ccnc2cc1OCCCN1CCOCC1` was 80.1%.

For `CN1[C@@H]2C[C@@H](O)C[C@H]1[C@@H]1O[C@@H]12`, the result_ITMP was 17.2%. The value for `OC(c1cc(C(F)(F)F)nc2c(C(F)(F)F)cccc12)C1CCCCN1` (stereo not drawn) was 50%; that for `CC[N+](CC)(CCNC(=O)C(=O)NCC[N+](CC)(CC)Cc1ccccc1Cl)Cc1ccccc1Cl` was -0.68%; that for `Cc1ccc(Cl)c(Nc2ccccc2C(=O)[O-])c1Cl` was -2.49%.

`C[C@H](Cc1ccc(OCC(=O)[O-])cc1)NC[C@H](O)c1cccc(Cl)c1`: the result_ITMP is recorded as -1.85%. The value for `CCOc1cc2ncc(C#N)c(Nc3ccc(OCc4ccccn4)c(Cl)c3)c2cc1NC(=O)/C=C/CN(C)C` was 0.53%; that for `O=C(O)[C@@H]1C[C@@H](C2CCCCC2)CN1C(=O)CP(=O)(O)CCCCc1ccccc1` was -0.11%.
